Source: PubChem BioAssay AID1159580 (chemical genetic matrix, 2015)
The whole screen tested about 5,500 compounds, of which about 2,000 (36%) were called active. About 18% were inconclusive and are not listed. Rule as the data show it: active = normalized growth mostly below about 0.91 (no sharp cut-off); inconclusive = no clear call, values can overlap the other calls; inactive = mostly above about 0.92. The list shows a part of the results.

Test: chemical genetic growth profiling, strain panel (AID 1159580);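 also: tested at 20 µM; growth read once vehicle control cultures reached saturation at 30 °C; 1 = growth at the plate median or of vehicle wells; lower values mean less growth of the strain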
Conditions: growth OD

Measured: normalized growth

CC1(C)S[C@@H]2[C@H](NC(=O)Cc3ccccc3)C(=O)N2[C@H]1C(=O)O
inactive: S. cerevisiae deletion strains, locus YJR066W, strain TOR1, active compounds read low 0.941 | S. cerevisiae deletion strains, locus YKL009W, strain mrt4, active compounds read low 1 | S. cerevisiae deletion strains, locus YKL068W, active compounds read low 1 | S. cerevisiae deletion strains, locus YKL085W, strain MDH1 (second series), active compounds read low 1 | S. cerevisiae deletion strains, locus YKL085W, strain MDH1, active compounds read low 1 | S. cerevisiae deletion strains, locus YKL160W, strain elf1, active compounds read low 1.01 | S. cerevisiae deletion strains, locus YKL190W, strain CNB1, active compounds read low 1.01 | S. cerevisiae deletion strains, locus YKR001C, strain vps1, active compounds read low 1.01 | S. cerevisiae deletion strains, locus YKR026C, strain gcn3, active compounds read low 1.03 | S. cerevisiae deletion strains, locus YKR091W, strain srl3, active compounds read low 1.01 | S. cerevisiae deletion strains, locus YLL001W, strain dnm1, active compounds read low 1.03 | S. cerevisiae deletion strains, locus YLL026W, active compounds read low 1.02 | S. cerevisiae deletion strains, locus YLL041C, strain sdh2, active compounds read low 1.01 | S. cerevisiae deletion strains, locus YLR027C, strain aat2, active compounds read low 1.03 | S. cerevisiae deletion strains, locus YLR039C, strain RIC1, active compounds read low 1.04 | S. cerevisiae deletion strains, locus YLR058C, strain SHM2, active compounds read low 1 | S. cerevisiae deletion strains, locus YLR102C, strain apc9, active compounds read low 1.02 | S. cerevisiae deletion strains, locus YLR113W, strain HOG1, active compounds read low 0.986 | S. cerevisiae deletion strains, locus YLR221C, strain rsa3, active compounds read low 1.03 | S. cerevisiae deletion strains, locus YLR258W, strain gsy2, active compounds read low 1.03 | S. cerevisiae deletion strains, locus YLR262C, strain YPT6 (second series), active compounds read low 1 | S. cerevisiae deletion strains, locus YLR262C, strain YPT6, active compounds read low 1.02 | S. cerevisiae deletion strains, locus YLR268W, strain sec22, active compounds read low 1.02 | S. cerevisiae deletion strains, locus YLR320W, strain mms22, active compounds read low 1.04 | S. cerevisiae deletion strains, locus YLR330W, strain CHS5, active compounds read low 1 | S. cerevisiae deletion strains, locus YLR342W, strain FKS1 (second series), active compounds read low 1.01 | S. cerevisiae deletion strains, locus YLR342W, strain FKS1, active compounds read low 1.03 | S. cerevisiae deletion strains, locus YLR357W, strain rsc2, active compounds read low 1.03 | S. cerevisiae deletion strains, locus YLR370C, strain arc18, active compounds read low 1.03 | S. cerevisiae deletion strains, locus YLR371W, strain rom2, active compounds read low 1.02 | S. cerevisiae deletion strains, locus YLR384C, strain iki3, active compounds read low 1.03 | S. cerevisiae deletion strains, locus YLR418C, strain cdc73, active compounds read low 1.03 | S. cerevisiae deletion strains, locus YML016C, strain PPZ1, active compounds read low 1.01 | S. cerevisiae deletion strains, locus YML032C, strain rad52, active compounds read low 1.02 | S. cerevisiae deletion strains, locus YML120C, strain ndi1, active compounds read low 1.04 | S. cerevisiae deletion strains, locus YML124C, strain tub3, active compounds read low 1.02 | S. cerevisiae deletion strains, locus YMR058W, strain fet3, active compounds read low 1.01 | S. cerevisiae deletion strains, locus YMR078C, strain ctf18, active compounds read low 1.03 | S. cerevisiae deletion strains, locus YMR125W, strain sto1, active compounds read low 1.06 | S. cerevisiae deletion strains, locus YMR129W, active compounds read low 1.03 | S. cerevisiae deletion strains, locus YMR205C, strain PFK2, active compounds read low 1.03 | S. cerevisiae deletion strains, locus YMR223W, strain ubp8, active compounds read low 1.02 | S. cerevisiae deletion strains, locus YMR231W, strain pep5, active compounds read low 1.03 | S. cerevisiae deletion strains, locus YMR263W, strain SAP30, active compounds read low 1 | S. cerevisiae deletion strains, locus YMR307W, strain GAS1, active compounds read low 1.01 | S. cerevisiae deletion strains, locus YNL067W, strain RPL9B, active compounds read low 1 | S. cerevisiae deletion strains, locus YNL071W, strain lat1, active compounds read low 1.02 | S. cerevisiae deletion strains, locus YNL128W, strain TEP1, active compounds read low 1.01 | S. cerevisiae deletion strains, locus YNL183C, strain NPR1, active compounds read low 0.944 | S. cerevisiae deletion strains, locus YNL209W, strain ssb2, active compounds read low 1.02 | S. cerevisiae deletion strains, locus YNL233W, strain BNI4, active compounds read low 0.999 | S. cerevisiae deletion strains, locus YNL248C, strain rpa49, active compounds read low 1.03 | S. cerevisiae deletion strains, locus YNL250W, strain rad50, active compounds read low 1.02 | S. cerevisiae deletion strains, locus YNL271C, strain bni1, active compounds read low 1.02 | S. cerevisiae deletion strains, locus YNL298W, strain CLA4, active compounds read low 1.01 | S. cerevisiae deletion strains, locus YNL307C, strain MCK1, active compounds read low 1.03 | S. cerevisiae deletion strains, locus YNL322C, strain KRE1 (second series), active compounds read low 1.04 | S. cerevisiae deletion strains, locus YNR049C, strain mso1, active compounds read low 1.01 | S. cerevisiae deletion strains, locus YNR052C, strain pop2, active compounds read low 1.02 | S. cerevisiae deletion strains, locus YOL006C, strain TOP1, active compounds read low 1.02 | S. cerevisiae deletion strains, locus YOL012C, strain htz1 1.12 | S. cerevisiae deletion strains, locus YOL147C, strain pex11, active compounds read low 1.02 | S. cerevisiae deletion strains, locus YOR001W, strain rrp6, active compounds read low 1.04 | S. cerevisiae deletion strains, locus YOR061W, strain CKA2, active compounds read low 1.01 | S. cerevisiae deletion strains, locus YOR069W, strain VPS5, active compounds read low 0.998 | S. cerevisiae deletion strains, locus YOR070C, strain gyp1, active compounds read low 1.03 | S. cerevisiae deletion strains, locus YOR080W, strain dia2, active compounds read low 1.02 | S. cerevisiae deletion strains, locus YOR083W, strain WHI5, active compounds read low 0.987 | S. cerevisiae deletion strains, locus YOR106W, strain vam3, active compounds read low 1.03 | S. cerevisiae deletion strains, locus YOR136W, strain idh2, active compounds read low 1.02 | S. cerevisiae deletion strains, locus YOR144C, strain elg1, active compounds read low 1.02 | S. cerevisiae deletion strains, locus YOR184W, strain ser1, active compounds read low 1.06 | S. cerevisiae deletion strains, locus YOR231W, strain MKK1, active compounds read low 0.994 | S. cerevisiae deletion strains, locus YOR265W, strain rbl2, active compounds read low 1.01 | S. cerevisiae deletion strains, locus YOR270C, strain vph1, active compounds read low 1.13 | S. cerevisiae deletion strains, locus YOR290C, strain snf2, active compounds read low 1.03 | S. cerevisiae deletion strains, locus YOR316C, strain cot1, active compounds read low 1.02 | S. cerevisiae deletion strains, locus YPL051W, strain arl3, active compounds read low 1.03 | S. cerevisiae deletion strains, locus YPL055C, strain LGE1, active compounds read low 1.01 | S. cerevisiae deletion strains, locus YPL078C, strain atp4, active compounds read low 1.03 | S. cerevisiae deletion strains, locus YPL106C, strain sse1, active compounds read low 1.02 | S. cerevisiae deletion strains, locus YPL240C, strain hsp82, active compounds read low 1.02 | S. cerevisiae deletion strains, locus YPL256C, strain CLN2, active compounds read low 0.966 | S. cerevisiae deletion strains, locus YPR119W, strain clb2, active compounds read low 1.03 | S. cerevisiae deletion strains, locus YPR141C, strain kar3, active compounds read low 1.01 | S. cerevisiae deletion strains, locus YPR163C, strain tif3, active compounds read low 1.03 | S. cerevisiae deletion strains, locus YPR167C, strain met16, active compounds read low 1.02 | S. cerevisiae deletion strains, strain wtn01, active compounds read low 1.01 | S. cerevisiae strains, strain wild type, active compounds read low 1
